According to PubChem BioAssay AID372 (MTDP, 2006):
Out of some 100,000 compounds screened, about 770 (0.77%) were called active. The sample as a whole holds a higher share of actives than the screen did. Values without a mark were called inactive. No stated cut-off is given here; in the data, active means inhibition above about 50%; inactive means the rest.

Target: Gag-Pol polyprotein (Human immunodeficiency virus type 1 group M subtype B (isolate HXB2)) (UniProt P04585)
Experiment: RNase H inhibition, HIV 1 Gag Pol polyprotein, FRET biochemical assay, screening (AID 372)
Conditions: HIV-1 RT RNase H, FRET RNA/DNA substrate fluorescence; at 10 µM; hits give high values

Going from `Cc1cccc(C)c1NC(=O)c1ccc(N(Cc2ccc(Cl)cc2)S(C)(=O)=O)cc1` to `Cc1cccc(C)c1NC(=O)c1ccc(-c2ccc(Cl)cc2Cl)o1`, the inhibition rises from 15% to 28%.

Going from `Cc1ccccc1OCCOc1ccc(Br)cc1/C=C1\SC(N)=NC1=O` to `N#C/C(=C\c1cc(Br)ccc1OCc1ccccc1)C(N)=O`, the inhibition falls from 33% to 10%.

Going from `Cc1cccc(OCC(=O)Nc2ccccc2C(C)C)c1C` to `Cc1ccccc1C(=O)NNC(=S)Nc1ccccc1`, the inhibition falls from 8% to 7%.

First: O=C(CCN1C(=O)/C(=C/c2ccccc2Cl)SC1=S)Nc1ccc(-c2ccccc2)cc1
Second: CCN(CC)c1ccc(/C=C2\C(=O)N(c3nc(-c4ccc(Cl)cc4)cs3)N=C2c2ccccc2)cc1
The inhibition of the first is higher: 16% for the first, 8% for the second.

`CSc1nc2ccccc2n1CCOc1ccc(C)cc1` and `Cc1ccc(Oc2ccc3noc4c3c2C(=O)c2ccccc2-4)cc1` are the same in inhibition: 8% for the first, 8% for the second.

Compared with `Clc1ccc(COc2ccc(/C=N/n3cnnc3)cc2)c(Cl)c1`, `O=Cc1cccc(OCc2ccc(Cl)cc2Cl)c1` is higher in inhibition: 3% for the first, 32% for the second.

`CCSCCOC(=O)C1=C(C)NC2=C(C(=O)CC(c3cccs3)C2)C1c1ccc(C)s1` (configuration not stated) and `CCOC(=O)C1=C(C)NC2=C(C(=O)CC(c3ccc(OC)cc3)C2)C1c1ccc(O)cc1` (configuration not stated) are the same in inhibition: 11% for the first, 11% for the second.

First: COc1ccc(OC)c(C2C(C(C)=O)=C(O)C(=O)N2CC2CCCO2)c1 (configuration not stated)
Second: COc1ccc(C2/C(=C(/O)c3ccccc3)C(=O)C(=O)N2c2ccc(C)cc2)cc1 (configuration not stated)
The inhibition of the first is lower: 0% for the first, 7% for the second.

Going from `O=C1NC(=S)N(c2ccccc2F)C(=O)/C1=C/c1ccc(N2CCCC2)o1` to `CCc1ccccc1N1C(=O)NC(=O)/C(=C\c2ccc(N3CCCCC3)o2)C1=O`, the inhibition falls from 14% to 9%.

Compared with `O=C1NC(=S)N(c2ccc(Cl)cc2)C(=O)/C1=C\c1ccc(Cl)s1`, `O=C1NC(=S)N(c2cccc(Cl)c2Cl)C(=O)/C1=C/c1ccc(Cl)cc1` is higher in inhibition: 8% for the first, 10% for the second.

Compared with `Cc1cc(Br)ccc1N1C(=O)/C(=C/c2cccs2)C(=O)NC1=S`, `Cc1ccc(/C=C2\C(=O)NC(=S)N(c3ccc(Br)cc3C)C2=O)o1` is higher in inhibition: 16% for the first, 24% for the second.

Compared with `Cc1ccc(/C=C2\C(=O)NC(=S)N(c3ccc(Br)cc3)C2=O)o1`, `Cc1ccc(/C=C2\C(=O)NC(=S)N(c3ccc(Cl)c(Cl)c3)C2=O)o1` is lower in inhibition: 32% for the first, 11% for the second.

Going from `O=C1NC(=S)N(c2ccccc2F)C(=O)/C1=C/c1ccc(-c2ccc(Cl)cc2)o1` to `O=C1NC(=O)N(c2ccccc2F)C(=O)/C1=C/c1ccc(I)o1`, the inhibition falls from 14% to 0%.

Compared with `Cc1ccc(N2C(=O)/C(=C/c3ccco3)C(=O)NC2=S)cc1`, `O=C1NC(=S)N(c2ccc(Br)cc2)C(=O)/C1=C/C=C/c1ccco1` is higher in inhibition: 9% for the first, 16% for the second.

Compared with `C=CCc1cccc2cc(C(=O)N3CCCCC3)c(=O)oc12`, `Cc1oc(C(=O)O)cc1CSc1nc2ccccc2[nH]1` is higher in inhibition: 1% for the first, 5% for the second.

Going from `CCCCn1c(O)c(/C=C2\C=Nc3ccccc32)c(=O)[nH]c1=O` to `CCn1c(-c2ccccc2C)n[nH]c1=S`, the inhibition falls from 25% to 2%.

Compared with `O=C1NC(=S)N(c2cccc(Cl)c2Cl)C(=O)/C1=C/c1ccc(I)o1`, `Cc1ccccc1N1C(=O)/C(=C/c2ccc(I)o2)C(=O)NC1=S` is lower in inhibition: 45% for the first, 18% for the second.

First: O=C1NC(=O)N(c2ccc(Cl)cc2)C(=O)/C1=C\C=C\c1ccccc1[N+](=O)[O-]
Second: O=C1NC(=S)N(c2ccccc2)C(=O)/C1=C\C=C\c1ccccc1[N+](=O)[O-]
The inhibition of the first is lower: 14% for the first, 16% for the second.

Compared with `Cc1cccc(N2C(=O)/C(=C/C=C/c3ccco3)C(=O)NC2=S)c1`, `Cc1ccc(/C=C2/SC(=O)N(CO)C2=O)cc1` is lower in inhibition: 11% for the first, 0% for the second.

Going from `Cc1cc(C=O)c(C)n1-c1ccc(Cl)cc1` to `CC(=O)Nc1ccc2oc(-c3ccc(Cl)cc3)nc2c1`, the inhibition falls from 10% to 9%.

Going from `O=[N+]([O-])c1ccc(NC(=S)Nc2ccccc2)c(O)c1` to `Cc1ccccc1/C=C(/C#N)c1ccc([N+](=O)[O-])cc1`, the inhibition rises from 2% to 42%.

First: Cc1ccc(/C=N/NC(=O)c2ccc(F)cc2)s1
Second: N#C/C(=C/c1ccccc1OS(=O)(=O)c1ccccc1)c1ccc([N+](=O)[O-])cc1
The inhibition of the first is lower: 7% for the first, 16% for the second.

`COc1ccccc1/C=C(\C#N)C(N)=O` and `N#C/C(=C\c1ccccc1[N+](=O)[O-])C(N)=O` are the same in inhibition: 0% for the first, 0% for the second.

Going from `N#C/C(=C\c1cc(Br)ccc1OCc1cccc2ccccc12)C(N)=O` to `O=C(COc1ccccc1[N+](=O)[O-])Nc1ccc2oc(-c3cc(Br)ccc3Cl)nc2c1`, the inhibition rises from 30% to 49%.

First: COc1nc(Nc2ccccc2)nc(NC(C)(C)C)n1
Second: CC(NC(=O)/C(C#N)=C/c1ccc(N(C)C)c(Br)c1)c1ccccc1 (configuration not stated)
The inhibition of the first is lower: 7% for the first, 15% for the second.

Going from `O=C(N1CCN(C(c2ccccc2)c2ccccc2)CC1)C12CC3CC(CC(C3)C1)C2` to `OC1CC(c2ccccc2)NC2(CCCCC2)C1` (configuration not stated), the inhibition falls from 25% to 2%.

First: CS(=O)(=O)N/N=C/c1ccc2c(c1)OCO2
Second: C=CCN1C(=O)/C(=C/c2ccc(N(C)C)cc2)SC1=S
The inhibition of the first is lower: 0% for the first, 17% for the second.

First: COc1ccc(-c2cc(C(F)(F)F)n3nc(C(=O)NC(C)C)c(Cl)c3n2)cc1OC
Second: O=C1c2ccccc2-c2onc3ccc(Oc4ccccc4)c1c23
The inhibition of the first is higher: 7% for the first, 2% for the second.

For `Clc1ccc(COc2cccc(/C=N/n3cnnc3)c2)c(Cl)c1`, the inhibition was 50% (active).
For `O=C1NC(=S)N(c2cccc(Cl)c2Cl)C(=O)/C1=C/c1ccco1`, the inhibition was 58% (active).
`C=CCc1ccccc1OCCOc1ccc(Br)cc1/C=C(\C#N)C(N)=O` was tested, and the inhibition was 60% (active).
With `N#C/C(=C/c1ccccc1OCc1ccccc1F)c1ccc([N+](=O)[O-])cc1` the inhibition was 54% (active).
In the case of `N#C/C(=C\c1ccccc1OCCOc1ccc([N+](=O)[O-])cc1)C(N)=O`, the inhibition is reported as 57% (active).
In the case of `CC(C)(C)c1ccc(Oc2ccc3noc4c3c2C(=O)c2ccccc2-4)cc1`, the inhibition is reported as 50% (active).
